# CD11b adhes inh: inhibitors of CD11b/CD18 adhesion to fibrinogen, primary screen, K562 cells, luminescence. Integrin beta-2 (Homo sapiens) + Integrin alpha-M (Homo sapiens), P05107+P11215. ATPlite luminescence; Mn2+ added to activate the integrin. inhibition, % at 10 µM. 0.54% of 93,000 active. AID 1497, 2009;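 active = primary inhibition of 50% or more at 10 µM, then 40% or more on retest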
# Target sequence (P05107 whole entry, looked up, other chains not shown): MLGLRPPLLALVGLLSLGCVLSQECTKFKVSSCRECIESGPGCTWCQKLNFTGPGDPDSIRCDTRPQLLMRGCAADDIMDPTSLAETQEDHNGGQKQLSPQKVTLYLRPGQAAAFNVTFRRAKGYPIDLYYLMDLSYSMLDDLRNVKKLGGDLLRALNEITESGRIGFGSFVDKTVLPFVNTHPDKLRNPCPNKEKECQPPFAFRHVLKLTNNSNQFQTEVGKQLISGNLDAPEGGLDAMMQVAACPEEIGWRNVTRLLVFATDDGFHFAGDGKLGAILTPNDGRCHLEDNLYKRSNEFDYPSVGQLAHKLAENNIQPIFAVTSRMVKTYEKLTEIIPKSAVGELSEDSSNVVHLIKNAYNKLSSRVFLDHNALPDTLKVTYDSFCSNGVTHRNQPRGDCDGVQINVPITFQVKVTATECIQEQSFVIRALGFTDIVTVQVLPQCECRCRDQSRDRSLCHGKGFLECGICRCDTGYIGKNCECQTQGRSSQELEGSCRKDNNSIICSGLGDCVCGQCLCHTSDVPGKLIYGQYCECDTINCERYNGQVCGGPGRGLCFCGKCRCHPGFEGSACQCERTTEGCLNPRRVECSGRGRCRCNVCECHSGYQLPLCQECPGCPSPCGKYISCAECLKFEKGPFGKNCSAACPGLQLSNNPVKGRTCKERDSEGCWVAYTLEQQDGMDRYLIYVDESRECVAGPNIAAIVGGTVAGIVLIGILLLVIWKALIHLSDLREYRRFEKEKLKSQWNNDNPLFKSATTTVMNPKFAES
# FAK inh: FAK kinase inhibitors, primary screen, biochemical | Focal adhesion kinase 1 (Homo sapiens), Q05397 | biochemical FAK kinase activity assay | inhibition, %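 (tested at 7 µM)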 | 0.84% of 97,000 active;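 note: 0% = DMSO and 100% = reference compound high control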
# Phagocytosis inh: inhibitors of macrophage phagocytosis, primary screen, imaging, J774A.1 cells, IgG beads. 0.07% of 110,000 active. J774A.1 macrophage IgG-bead phagocytosis. inhibition, % at 5 µM;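 active = inhibition above the mean of the plate negative controls plus 5 SD, cut at about 13% in these data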;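 note: phagocytic index as fraction of beads internalized from green versus red external bead signal; plate controls were DMSO negative control for no effect and cytochalasin-D positive control for full effect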
# TNAP act mid DEA: human TNAP enzyme activators, primary screen, biochemical, luminescent, intermediate phosphate acceptor level; activation factor at 20 µM; AID 813, 2007; 64,000 tested, under 10 active; Alkaline phosphatase, tissue-nonspecific isozyme (Homo sapiens), P05186; purified TNAP, CDP-star luminescence, 100 mM DEA, 30 min; hits give high values; scale: 0 levamisole-inhibited, 1 vehicle-only enzyme;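 active = activation factor of at least 2 at 20 µM, relative to controls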
# CD11b adhes enh: enhancers of CD11b/CD18 adhesion to fibrinogen, primary screen, K562 cells, luminescence. Integrin beta-2 (Homo sapiens) + Integrin alpha-M (Homo sapiens), P05107+P11215. ATPlite luminescence. activation, % at 10 µM. 0.07% of 93,000 active. AID 1499, 2009;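 active = 10 µM primary screen giving 50% or more activity, confirmed by 40% or more on retest at that dose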
# FAK inh confirm: FAK kinase inhibitors, retest, confirmation, biochemical; shares compounds with FAK inh; FAK kinase biochemical inhibition assay; inhibition, % at 7 µM; 28% of 750 active
# Active calls of the source: *; / = not tested or not shown. Rows were chosen to be rich in hits. Some 0.96% of all compounds tested hit in one or more screens of this group. Cut-off read from the data, not from the text of the source, unless noted: active = inhibition above about 19%; inactive = the rest.
SMILES,CD11b adhes inh,FAK inh,Phagocytosis inh,TNAP act mid DEA,CD11b adhes enh,FAK inh confirm
O=c1oc2c3c4c(cc2c2c1CCC2)OCCN4CCC3,14.5,1.3,-0.6,1.3,2.0,/
Cc1cc(C)c(NC(=O)/C=C\C(=O)O)c(Cl)c1,/,/,-3.6,/,/,/
CCn1c(C)nc2cc(C(=O)NNC(=O)CCC3CCCCC3)ccc21,8.4,/,-6.7,/,-6.2,/
COc1cc(CN2C(=O)C(NC(=O)c3ccco3)(C(F)(F)F)C3=C2CC(C)(C)CC3=O)cc(OC)c1 (centres undefined),-14.7,3.1,-1.4,/,-2.1,/
COc1ccc2[nH]c(=O)c(-c3noc(-c4ccccc4)n3)cc2c1,0.6,59.3*,0.1,0.9,7.7,35.6*
CCCOc1ccc(N)cc1N,-12.8,22.1*,-0.8,1,1.6,0.0
CCCOc1ccccc1NC(=O)c1ccc(N)cc1,-24.1,2.9,-0.8,0.9,4.8,/
COc1ccc(-c2ccc(SCC(=O)N3CCCC3)nn2)cc1OC,1.3,-2.0,0.1,0.9,0.1,/
O=C(NNC(=O)c1cc2cc3ccccc3nc2s1)c1cccc(C(F)(F)F)c1,/,24.9*,/,/,/,9.1
COc1ccc(N2Cc3cccc(C(=O)NC(C)CCc4ccco4)c3C2=O)cc1 (centres undefined),9.2,33.3*,0.1,0.9,9.8,4.7
CC1(C)Cc2c(C#N)c(N3CCN(C(=O)c4ccccc4Cl)CC3)nc(-c3ccco3)c2CS1,-0.3,25.3*,0.3,/,9.7,-1.0
CCC(NC(=O)Nc1ccc(O)cc1)(C(F)(F)F)C(F)(F)F,1.9,20.1*,-0.3,0.9,-0.8,-1.5
COCCCNC(CC(=O)Nc1ccc(N(C)C)cc1)C(=O)O (centres undefined),/,/,/,0.9,/,/
COc1cccc(-c2nnc(NC(=O)c3ccc4ncsc4c3)o2)c1,/,/,-1.0,/,/,/
COc1ccc(-c2cn[nH]c2N)c(OC)c1,-11.8,30.6*,-0.8,0.9,-4.6,1.2
CC(C)Oc1cccc(-c2cc(C(=O)NC(=S)N(C)c3ccccc3C(=O)O)c3ccccc3n2)c1,/,/,-3.8,/,/,/
Nc1nc2ccc([N+](=O)[O-])c(N)c2s1,/,25.3*,/,/,/,6.3
COC(=O)c1[nH]c2ccc(C)cc2c1NC(=O)CN1CCCc2ccccc21,-33.8,19.6*,1.0,0.9,108.5,22.1*
Cc1ccccc1N(CC(=O)N/N=C/c1cc(Br)c(C)o1)S(C)(=O)=O,/,/,-3.9,/,/,/
COCCNC(=O)c1c(N)n(CCCn2ccnc2)c2nc3ccccc3nc12,-4.8,24.4*,-0.4,1,-3.7,-1.0
O=C(CCn1c(=S)[nH]c2cc3c(cc2c1=O)OCO3)N1CCN(C2CCCCC2)CC1,/,-2.6,/,1,/,/
COc1ccc(-n2c(C)cc(C(=O)CN3C(=O)c4ccccc4C3=O)c2C)cc1,23.4,/,-6.4,/,-0.4,/
c1ccc(-n2cnc3cc(NCc4cccs4)ccc32)cc1,/,22.8*,/,/,/,7.9
Cc1cc(C(=O)CSc2n[nH]c(N)n2)c(C)n1-c1ccc2c(c1)OCO2,/,/,-6.5,/,/,/
CS(=O)(=O)N(Cc1ccc(Cl)cc1)c1ccc(C(=O)N/N=C/c2cc3ccccc3nc2Cl)cc1,/,/,-4.3,/,/,/
SMILES,CD11b adhes inh,FAK inh,Phagocytosis inh,TNAP act mid DEA,CD11b adhes enh,FAK inh confirm
CC1CCc2c(sc3nc(SCC(=O)NCc4ccco4)nc(N)c23)C1 (centres undefined),-10.3,2.0,-0.3,0.9,0.6,/
CSc1nc2ccc3nc(NC(=O)c4cccs4)sc3c2s1,15.2,39.8*,-0.7,0.9,14.1,26.2*
O=C1CC(c2ccco2)CC2=C1C=Nc1ccccc1N2 (centres undefined),3.0,21.8*,-0.1,0.9,-2.8,0.0
CCN(CC)C(=O)CSc1nc(N)c2c3c(sc2n1)CC(C)CC3 (centres undefined),6.3,27.6*,-0.4,/,-2.1,31.9*
Cc1c(N2C(=O)c3ccc4c5c(ccc(c35)C2=O)CC4)c(=O)n(-c2ccccc2)n1C,-33.1,70.0*,-0.2,0.9,62.4,40.7*
C=CCn1c(SCC(=O)NC2CCS(=O)(=O)C2)nc2scc(C3CC3)c2c1=O (centres undefined),-1.5,-1.2,-0.6,0.9,-4.3,/
N#Cc1cc2ccc(N3CCOCC3)cc2cc1C#N,-5.6,22.7*,-2.3,0.9,6.2,0.2
C=CCn1c(SCC(=O)c2ccc(CNC(C)=O)o2)nc2scc(C3CC3)c2c1=O,-19.6,26.6*,-2.2,1,105.6,2.3
O=C1C(Nc2cccc(O)c2)=C(N2CCCCC2)C(=O)c2ccccc21,/,26.8*,/,/,/,4.5
CCOCCn1c(CN(Cc2ccccc2)Cc2ccccc2)nc2c1c(=O)n(C)c(=O)n2C,-2.2,-0.8,0.3,0.9,6.8,/
O=C(Cc1cccs1)Nc1ccc(-c2nnn(CC(=O)N3CCOCC3)n2)cc1,-8.2,24.9*,-0.3,0.9,0.1,3.9
O=C(Nc1ccc(-n2nncc2-c2ccco2)cc1)c1cccc(F)c1,-31.8,-2.8,-1.1,0.8,0.7,/
O=C1CCCN1CCCNc1ncnc2c1[nH]c1ccc(Cl)cc12,0.5,28.7*,-5.4,0.9,-4.1,3.8
CCCCn1c(NC(=O)c2ccccc2)c(C#N)c2nc3ccccc3nc21,99.3*,41.7*,-1.5,1,-10.1,0.6
Cc1ccc(-c2c3c(=O)n(C)c(=O)n(C)c3c3c(C)cc(C)nn23)cc1,/,/,/,0.9,/,/
O=C(OCC(=O)N1CCN(C(=O)c2ccco2)CC1)c1cc(-c2ccc(Cl)c(Cl)c2Cl)nc2ccccc12,-15.6,35.3*,0.8,/,41.5,19.2*
COc1ccc(C2C(C#N)=C(N)Oc3c2sc2nc(C)cc(C)c32)cc1 (centres undefined),5.7,28.8*,-0.2,/,-2.9,10.1
CCc1cccc(NC(=O)Cn2c(=O)oc3cc(S(=O)(=O)N4CCOCC4)ccc32)c1,18.6,-6.3,1.7,/,-0.9,/
Cc1ccc(C)n1Cc1ccc(C(=O)O)cc1,1.1,78.3*,-3.5,0.8,-8.3,-4.3
CCc1ccccc1N(CC(=O)NCc1ccco1)C(=O)c1snc(C(N)=O)c1N,-2.8,40.8*,-0.2,1,0.2,14.9
CC(=O)c1cccc(NC(=O)C2C3C=CC(C4CC34)C2C(=O)O)c1 (centres undefined),-61.0,1.1,-0.9,1,4.1,/
O=C(NCc1ccccc1)c1cccc(COc2ccccc2Cl)c1,-11.4,-6.2,-2.3,/,-4.3,/
CCN(CC)C(=O)CSc1nc2c(sc(=S)n2Cc2ccco2)c(=O)n1-c1ccccc1,12.3,19.6*,1.2,/,-5.4,3.8
NNC(=O)c1cc2c(s1)CCCCCC2,12.8,3.6,-2.7,/,5.9,/
O=S(=O)(Nc1ccc2c(c1)OCO2)c1ccc(Br)s1,-34.2,9.2,0.0,0.8,20.9,/
CCOC(=O)Cc1csc(NC(=O)Cc2cccs2)n1,4.6,19.4*,-0.6,0.9,-10.9,3.0
O=C(CCCSc1nnnn1-c1ccccc1)c1ccc(F)cc1,/,-6.7,/,/,/,/
O=C(c1ccco1)N1CCN(C(=O)c2cc(-c3ccccn3)nc3ccccc23)CC1,-1.2,-3.4,-0.4,0.9,0.3,/
O=C(CN(Cc1ccco1)C(=O)CNS(=O)(=O)c1ccccc1)NCc1ccc(F)cc1,-18.7,-2.3,-3.0,0.9,1.3,/

# Screening results as filed in PubChem.
